Measurements as given in PubChem BioAssay AID588342 (National Center for Advancing Translational Sciences (NCATS), 2011).
The campaign covered roughly 360,000 compounds. About 25,000 (6.9%) were called active. Inconclusive results (about 9%) are left out. The sample holds actives, similar compounds and a random draw of the others, so the mix is not that of the screen. Values without a mark were called inactive. The call rests on the fitted dose curve; in most records, active means well fitted inhibition curve with a large enough effect; inconclusive means small, poorly fitted or top-dose-only effect; inactive means flat fitted curve, though single readings scatter.

Molecular target: Luciferin 4-monooxygenase (Photinus pyralis) (UniProt P08659)
Assay: qHTS profiling assay for firefly luciferase inhibitor/activator using purifed enzyme and Km concentrations of substrates (counterscreen for miR-21 project); further: nearly all actives have a fitted effect of over 55% in size;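 on activity change, negative = inhibition: plate controls were vehicle for no effect and reference inhibitor for full effect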
Settings: purified FLuc, luminescence inhibition; series mostly up to 57.5 µM; activity change, negative = inhibition: at the top concentration
How it was run: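 Purified P. pyralis luciferase (10nM final) with 10uM D-luciferin and 10uM ATP (Km levels) in 50mM Tris acetate pH 7.5, 10mM Mg acetate, 0.01% Tween-20, 0.05% BSA; qHTS 6-point titration, ~60 µM downward; luminescence read.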
Potency means the concentration at half of the fitted maximal effect.

Luciferin 4-monooxygenase (Photinus pyralis), sequence (P08659 whole entry, looked up): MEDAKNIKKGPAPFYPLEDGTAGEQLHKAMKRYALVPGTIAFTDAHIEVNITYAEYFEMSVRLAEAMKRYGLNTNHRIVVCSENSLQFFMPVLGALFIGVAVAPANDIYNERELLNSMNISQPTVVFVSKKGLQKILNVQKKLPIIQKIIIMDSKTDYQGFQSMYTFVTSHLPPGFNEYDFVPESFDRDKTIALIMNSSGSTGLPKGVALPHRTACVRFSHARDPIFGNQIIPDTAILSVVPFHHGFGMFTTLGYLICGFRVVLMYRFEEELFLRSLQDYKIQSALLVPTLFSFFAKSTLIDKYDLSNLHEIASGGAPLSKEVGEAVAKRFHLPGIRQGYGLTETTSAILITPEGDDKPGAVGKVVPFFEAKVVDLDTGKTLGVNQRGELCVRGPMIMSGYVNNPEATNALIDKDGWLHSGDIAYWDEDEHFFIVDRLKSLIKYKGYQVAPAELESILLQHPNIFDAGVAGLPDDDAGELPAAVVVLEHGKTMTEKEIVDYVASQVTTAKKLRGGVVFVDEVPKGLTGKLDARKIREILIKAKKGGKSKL

| SMILES | activity change, negative = inhibition [%] | Potency |
| --- | --- | --- |
| CN(C)CCCN(C(=O)c1ccc(S(=O)(=O)N2CCCc3ccccc32)cc1)c1nc2ccc(F)cc2s1 | 1.08 | – |
| COc1cccc(-n2ccn(CC(=O)NCc3ccc(C)cc3)c(=O)c2=O)c1 | 4.44 | – |
| CC(=O)c1sc(NC(=O)C2=NN(c3ccccc3)C(=O)CC2)nc1C | -8.27 | – |
| O=C(C1CCN(c2nnc(-n3cccc3)s2)CC1)N1CCc2ccccc2C1 | 1.79 | – |
| O=C(CNC(=O)c1ccccc1F)c1ccc(Br)cc1 | – | 2.69 µM (active) |
| O=C(Nc1ccc(Cl)cn1)c1ccc2c(c1)OCCO2 | – | 1.35 µM (active) |
| CCCOc1ccc(C(=O)NCCc2ccccc2)cc1 | – | 1.07 µM (active) |
| Cc1cc(NC(=O)CN2CCCCC2C)nc2c1c(=O)oc1ccccc12 (configuration not stated) | 1.83 | – |
| O=C(CN1CCSCC1)N/N=C/c1ccc(Cl)cc1 | -17.5 | – |
| Cc1cc(Oc2ccc(Cl)cc2)nc(SCC(=O)c2ccccc2)n1 | -2.98 | – |
| c1ccc(-c2nnc(SCc3nc4ccccc4[nH]3)o2)cc1 | 1.85 | – |
| COC(=O)c1scc(S(=O)(=O)C(C)(C)C)c1-n1cccc1 | -1.66 | – |
| CCC(=O)Nc1ccc2nn(-c3ccc(F)cc3)nc2c1 | – | 1.35 µM (active) |
| COC(=O)c1ccccc1NS(=O)(=O)c1ccc2c(c1)CCCN2C(C)=O | -13.4 | – |
| COc1ccc(-c2cc3ncccc3cn2)cc1 | – | 5.36 µM (active) |
| Cc1cc(C)cc(NC(=O)CSc2oc(-c3ccccc3)nc2S(=O)(=O)c2ccc(Cl)cc2)c1 | -3.79 | – |
| CCCCOc1ccc(CNC(=O)c2ccc3c(c2)N(C)C(=O)C2CCCCN32)cc1 (configuration not stated) | -16.9 | – |
| O=C(NCC1CCCO1)c1ccccc1-c1nc(-c2ccccc2Cl)no1 (configuration not stated) | – | 12 µM (active) |
| COc1cccc(N(CC(=O)Nc2cccc(N(C)S(C)(=O)=O)c2)S(C)(=O)=O)c1 | 1.64 | – |
| Cc1cc(C)nc(S/C=C/C(=O)c2ccccc2)n1 | – | 3.79 µM (active) |
| CCc1ccc(CN(C)C(C)C(=O)Nc2ccc(S(=O)(=O)N3CCCC3)cc2)cc1 (configuration not stated) | 2.76 | – |
| Cc1cc(-c2n[nH]c(=S)n2/N=C/C(Br)=C/c2ccccc2)n[nH]1 | -6.14 | – |
| CN(Cc1ccc(F)cc1)C(=O)COc1ccc2ccccc2c1 | -8.15 | – |
| Cc1ccc(Cl)cc1NC(=O)c1ccccn1 | – | 16.9 µM (active) |
| C/C(=C\c1ccccc1)C1NC(=O)c2c(sc3c2CCCC3)N1 (configuration not stated) | 2.44 | – |
| CN(C)c1cc(N)c2ccccc2n1 (tested in a mixture with another compound) | – | inactive |

| SMILES | activity change, negative = inhibition [%] | Potency |
| --- | --- | --- |
| CC1(C)NC(=O)N(CC(=O)N2CCN(S(=O)(=O)c3ccccc3F)CC2)C1=O | 3.62 | – |
| Cc1ccc2nc(/C(C#N)=C/c3ccccc3F)[nH]c2c1 | – | 8.49 µM (active) |
| O=[N+]([O-])c1ccccc1NCc1ccccc1Cl | -11.8 | – |
| COc1ccccc1Oc1ccc(N/C=C2/CCCC2=O)cc1 | -13.2 | – |
| CC1(C)C(c2cccs2)=[N+]([O-])C2(CCCCC2=O)N1O (configuration not stated) | -7.11 | – |
| COc1ccc(C(=O)Cn2nnc(-c3ccc(N4CCOCC4)cc3)n2)cc1OC | – | 8.49 µM (active) |
| CC1(C)CCSC(/C=C/c2ccccc2)=N1 | – | 13.5 µM (active) |
| COc1ccc(-c2nc(CN3CCC(C(=O)NCCN(CC(C)C)CC(C)C)CC3)c(C)o2)cc1OC | -5.23 | – |
| CN(Cc1ccccc1)c1nc2c(c(=O)[nH]c(=O)n2C)n1CCSc1nc2ccccc2[nH]1 | -0.398 | – |
| Cc1cc(/C=C2/SC(=O)N(CC(=O)N3CCCC3)C2=O)ccc1N1CCOCC1 | – | 16.9 µM (active) |
| COc1cc2ccccc2cc1C(=O)N(CCN(C)C)c1nc2c(F)cccc2s1 | -0.155 | – |
| Fc1cccc(Cl)c1CSc1ccc(-c2ccco2)nn1 | – | 13.5 µM (active) |
| FC(F)(F)c1cnc(Oc2ccccc2-c2nnc(-c3ccc(Cl)cc3)o2)c(Cl)c1 | -19.2 | – |
| COc1cccc(NC(=O)CSC2=Nc3ccccc3C3=NC(CC(=O)NC4CCCCC4)C(=O)N23)c1 (configuration not stated) | 1.39 | – |
| COCCn1c(C)cc(C(=O)CSc2nc3ccccc3c(=O)n2C(C)COC)c1C (configuration not stated) | -12.6 | – |
| O=C(NCc1ccccc1)c1ccc2c(c1)nc1n2CCCCC1 | – | 19 µM (active) |
| CCOC(=O)c1cc(-c2ccccc2)n(-c2cccc(C(=O)Nc3cc(OC)cc(OC)c3)c2)c1C | -7.06 | – |
| COc1ccc(C2CC(=O)Nc3c2c(=O)nc2c(C)cccn32)cc1OC (configuration not stated) | -2.04 | – |
| COc1ccccc1C(=O)NCCC(=O)NC1=NCCS1 | 0.0399 | – |
| CCOc1ccc(NC(=O)CCC(=O)N2CC(C)Oc3ccc(C)cc32)cc1 (configuration not stated) | 1.52 | – |
| O=C(NCc1ccco1)C1CCCN1S(=O)(=O)c1ccccc1C(F)(F)F (configuration not stated) | -1.66 | – |
| COc1ccc2oc(-c3ccc(C)c(NC(=O)c4sc5ccccc5c4Cl)c3)nc2c1 | -8.93 | – |
| COc1cc(C(=O)NNC(=O)CN2C(=O)NC3(CCCC3)C2=O)cc(OC)c1OC | 4.08 | – |
| Cc1nn(CC(=O)Nc2ccc3c(c2)nc(CN2CCCCC2)n3C)c(=O)c2ccccc12 | 3.59 | – |
| O=C(Nc1ccc(C(=O)OCc2cc(=O)n3nc(C4CC4)sc3n2)cc1)c1ccc(F)cc1 | -0.0489 | – |
| O=C(Cc1cccs1)Nc1nnc(SCc2ccc(F)cc2)s1 | -0.623 | – |

| SMILES | activity change, negative = inhibition [%] | Potency |
| --- | --- | --- |
| CCc1cc(CNC(=O)CC2C(=O)NCCN2CC2CCCCC2)on1 (configuration not stated) | 3.31 | – |
| N/C(=N\OC(=O)CC1CCCCC1)c1ccccc1 | – | 2.13 µM (active) |
| Cc1cccc(-c2noc(CCC(=O)NC3CCCC3)n2)c1 | -9.98 | – |
| COc1ccc(C(=O)NCC2CCCCC2)cc1S(=O)(=O)N1CCCC1 | -4.76 | – |
| Cc1sc2ncn(CC(=O)N3CCN(c4ccc(F)cc4)CC3)c(=O)c2c1S(=O)(=O)N1CCN(c2ncccn2)CC1 | -11.7 | – |
| COc1ccccc1NC(=O)C1=C(C)Nc2ncnn2C1c1sccc1C (configuration not stated) | 2.3 | – |
| COc1ccc(C)cc1NC(=O)C(=O)NCCc1sc(-c2cccc(C)c2)nc1C | 1.25 | – |
| CCOC(=O)C1(Cc2ccccc2C)CCCN(S(C)(=O)=O)C1 (configuration not stated) | -0.641 | – |
| O=C(/C=C/c1ccccc1)Nc1nnc(SCC(=O)c2ccc3ccccc3c2)s1 | -11.5 | – |
| O=C(/C=C/c1ccccc1)N1CCN(Cc2cc(=O)n3nc(-c4ccccc4F)sc3n2)CC1 | 3.3 | – |
| C/C(=N\OC(=O)c1ccccc1)c1c(C)nc2cc(C)ccn12 | -9.53 | – |
| COc1ccc(CNC(=O)CS(=O)Cc2nc(-c3cccc(C)c3)oc2C)cc1 (configuration not stated) | -17.5 | – |
| CCCCCn1c(=O)[nH]c2cc(C(=O)NCCN(C)CCCC)ccc2c1=O | 0.508 | – |
| COc1cc(C(CC(=O)NCCC(C)C)N2Cc3ccccc3C2=O)cc(OC)c1OC (configuration not stated) | -0.101 | – |
| Cc1cccc(CSc2nnc(C)c(=O)n2N)c1 | 5.06 | – |
| CCOC(=O)CNC(=O)c1cc2c(=O)n3cccc(C)c3nc2s1 | -11.1 | – |
| O=C(Nc1ccccc1)c1cc2ccccc2[nH]1 | – | 9.53 µM (active) |
| Cc1ccccc1-n1c(SCC(=O)NCc2cccs2)nnc1-c1ccncc1 | -0.77 | – |
| O=C(N/N=C\c1cc2c(cc1Cl)OCO2)c1ccc(Br)s1 | 0.0212 | – |
| O=C(Nc1ccc(S(=O)(=O)N2CCc3ccccc3C2)cc1)c1ccccc1 | 0.419 | – |
| Cc1onc(C(=O)NN)c1-c1csc(COc2ccccc2)n1 | -4.18 | – |
| Cc1ccc(S(=O)(=O)N2CCOCC2)cc1NC(=O)CSc1nnc(N)s1 | 2.58 | – |
| COc1cccc(COc2ccc(N(C)S(=O)(=O)c3ccccc3)cc2)c1 | 2.39 | – |
| Cc1ccccc1Nc1nnc(SCC(=O)c2cc3ccccc3o2)s1 | -1.37 | – |
| O=C(CSc1cccc[n+]1[O-])c1ccc(Cl)cc1 | -5.96 | – |
| Cn1c(C(=O)N2CCC(C(=O)N3CCN(c4ccccc4)CC3)CC2)cc2sccc21 | -7.63 | – |

| SMILES | activity change, negative = inhibition [%] | Potency |
| --- | --- | --- |
| Cc1ccc(NC(=O)COC(=O)CN2CCCCCC2=O)c(C)c1 | 2.69 | – |
| CCOC(=O)C1CCCN(Cc2nc(N)nc(Nc3ccc(C)cc3)n2)C1 (configuration not stated) | 2.54 | – |
| COc1ccc(/C(N)=N/OC(=O)Oc2ccccc2)cc1 | -11.7 | – |
| C/C(=N\NC(=O)CSc1nc2ccccc2c(=O)n1-c1ccccc1C)c1cccs1 | 2.93 | – |
| O=C(NCc1ccco1)C1(c2ccc(Cl)cc2)CCCC1 | 5.76 | – |
| O=C(CN1CCCSc2ccccc21)N1CCN(S(=O)(=O)c2cccc(F)c2)CC1 | -1.34 | – |
| COc1ccccc1CSc1nc2ccccc2[nH]1 | – | 13.5 µM (active) |
| Cc1cccc(-n2ccnc2SCC(=O)Nc2cccc3ccccc23)c1C | -4.45 | – |
| CN1CCN(C2(CNC(=O)COc3ccc(C(C)(C)C)cc3)CCCCC2)CC1 | -0.665 | – |
| CSc1ccc(C2c3c(oc4ccccc4c3=O)C(=O)N2CCCN2CCOCC2)cc1 (configuration not stated) | -7.46 | – |
| CC(C)CCNC(=O)Cn1c(=O)oc2cc(S(=O)(=O)N3CC(C)CC(C)C3)ccc21 (configuration not stated) | 1.69 | – |
| O=C(NNC(=O)c1ccc(-n2cncn2)c([N+](=O)[O-])c1)c1ccccc1 | -7.75 | – |
| CC(=O)N1CCN(C(=O)c2cc(-c3ccc(C)o3)nc3ccccc23)CC1 | – | 4.78 µM (active) |
| CC(C)c1ccc(NC(=O)Cn2c3ncccc3c(=O)n2-c2ccccc2)cc1 | -9.91 | – |
| CCOC(=O)c1cccc(NC(=O)Cn2cnc3nc4c(cc3c2=O)CCCC4)c1 | -14.8 | – |
| COCn1c(COc2ccccc2)nc2ccccc21 | – | 16.9 µM (active) |
| COc1ccccc1C(=O)CSc1cccc[n+]1[O-] | -1.55 | – |
| Cc1cccc(C(=O)Nc2ccc(CC(=O)O)cc2)c1 | – | 9.53 µM (active) |
| COc1ccccc1CNC(=O)CCCN1C(=O)NC2(CCCC2)C1=O | -1.94 | – |
| CCCN1Cc2cccc(C(=O)Nc3ccc(S(=O)(=O)N4CCCCCC4)cc3)c2C1=O | -0.216 | – |
| Cc1ccc(C(=O)OCC(=O)NCc2cc(C)c(O)c(C)c2)cc1S(=O)(=O)N1CCCCC1 | -2.52 | – |
| O=C(CCN1CCCO1)N1CCCC(N2CCN(c3cccc(C(F)(F)F)c3)CC2)C1 (configuration not stated) | 2.52 | – |
| O=C(N/N=C/c1ccco1)c1csc2c1CCCC2 | – | 15.1 µM (active) |
| O=C(Nc1ccc(NC(=O)c2ccc3c(c2)OCO3)cc1)c1cccc(Cl)c1 | -0.291 | – |
